Screening results deposited in PubChem BioAssay by National Center for Advancing Translational Sciences (NCATS).
PI5P4K alpha inh: qHTS for Inhibitors of phosphatidylinositol 5-phosphate 4-kinase (PI5P4K); PI5P4Kalpha enzyme, ADP-Glo luminescence, 60 min; active compounds read low; max response, %; hit rate 1.2% among 330,000; active means max response of -50% or lower; inconclusive means between -30% and -50%; inactive means -30% or higher; further: value at the top dose of about 77 µM; on the % scale 0 is the no-effect control and ±100 the full control effect
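Enzyme plus substrate dispensed, test compounds pinned in, then ATP (5 microM final) added. After 60 min at RT, ADP-Glo reagent 1 for 45 min and reagent 2 for 30 min preceded luminescence imaging.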
PLK1 PBD inh: qHTS for Inhibitors of PLK1-PDB (polo-like kinase 1 - polo-box domain): Primary Screen; Serine/threonine-protein kinase PLK1 (Homo sapiens), P53350; Plk1 PBD binding of FITC phosphopeptide, fluorescence polarization; Potency, µM, inactives show max response, negative = inhibition, hits mostly inhibitors; hit rate 2.8% among 360,000; further: potency means the concentration at half of the fitted maximal effect; series mostly up to about 57 µM; on the % scale 0 is the no-effect control and ±100 the full control effect; nearly all actives have a fitted effect of over 65% in size
G9a inh: qHTS Assay for Inhibitors of Histone Lysine Methyltransferase G9a; hit rate 8.8% among 350,000; G9a H3K9 monomethylation, AlphaScreen, 2 h; AID 504332, 2011; Potency, µM (series often up to 102 µM), inactives show at the top dose activity, negative = inhibition, usual class: inhibitors; Histone-lysine N-methyltransferase EHMT2 (Homo sapiens), Q96KQ7; further: potency means the concentration at half of the fitted maximal effect; on the % scale 0 is the no-effect control and ±100 the full control effect; nearly all actives have a fitted effect of over 75% in size
Target sequence (Q96KQ7 913-1193 limits assumed): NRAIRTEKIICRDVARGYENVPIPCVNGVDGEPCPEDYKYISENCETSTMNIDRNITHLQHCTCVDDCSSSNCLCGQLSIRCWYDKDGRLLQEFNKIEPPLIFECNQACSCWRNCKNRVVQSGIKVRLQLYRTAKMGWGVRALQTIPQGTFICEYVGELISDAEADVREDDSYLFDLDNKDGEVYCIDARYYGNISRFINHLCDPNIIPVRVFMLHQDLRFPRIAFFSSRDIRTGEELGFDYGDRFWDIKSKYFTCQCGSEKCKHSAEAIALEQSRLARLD
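Quantitative HTS format: methyltransferase activity on a biotin-tagged H3K9 peptide is measured by AlphaScreen, using a rabbit anti-monomethyl-H3K9 antibody with streptavidin donor and anti-IgG acceptor beads. Final levels are 20 nM enzyme, 500 nM peptide, 20 uM SAM; 2 h RT.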
HP1b chromo inh: HTS for Inhibitors of HP1-beta Chromodomain Interactions with Methylated Histone Tails. Chromobox protein homolog 1 (Homo sapiens), P83916. AlphaScreen HP1-beta / biotin-H3K9me3 peptide binding. Potency, µM (doses to about 114 µM), for the others: at the highest dose activity change, negative = inhibition, actives largely listed as inhibitors. hit rate 0.56% among 390,000; further: potency means the concentration at half of the fitted maximal effect; nearly all actives have a fitted effect of over 70% in size
Target sequence (P83916 whole entry, looked up): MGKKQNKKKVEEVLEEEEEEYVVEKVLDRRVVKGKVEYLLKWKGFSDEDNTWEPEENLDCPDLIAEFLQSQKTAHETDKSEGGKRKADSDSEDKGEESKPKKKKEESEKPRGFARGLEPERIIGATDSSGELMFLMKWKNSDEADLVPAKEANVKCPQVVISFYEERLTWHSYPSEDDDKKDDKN
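AlphaScreen: HP1-beta (50 nM) preformed 30 min with biotin-H3(1-18)K9me3 peptide (50 nM) in PBS pH 7.4, 0.01% Tween-20. Compound added for 30 min at RT, then streptavidin donor/nickel chelate acceptor beads (10 ug/mL) for 30 min.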
BAZ2B block: qHTS Assay for Inhibitors of BAZ2B. hit rate 4.4% among 360,000. Potency, µM (highest dose often 114 µM), for inactives: top-dose activity change, negative = inhibition, actives largely listed as inhibitors. AID 504333, 2011. AlphaScreen BAZ2B-H3K14Ac peptide displacement; further: potency means the concentration at half of the fitted maximal effect; on the % scale 0 is the no-effect control and ±100 the full control effect; nearly all actives have a fitted effect of over 60% in size
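In this displacement format the biotinylated H3(5-23) peptide acetylated at Lys14 serves as ligand at 50 nM, with BAZ2B at 50 nM in PBS pH 7.4 containing 0.01% Tween-20. Donor and acceptor beads are 10 ug/mL final.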
JMJD2A Tudor inh: qHTS Assay for Inhibitors of JMJD2A-Tudor Domain. Potency, µM (highest dose often 114 µM), for the others: at the top dose activity change, negative = inhibition, hits mostly inhibitors. AID 504339, 2011. hit rate 4.4% among 390,000. AlphaScreen JMJD2A-Tudor / H3K4me3 peptide binding. Lysine-specific demethylase 4A (Homo sapiens), O75164; further: potency means the concentration at half of the fitted maximal effect; on the % scale 0 is the no-effect control and ±100 the full control effect; nearly all actives have a fitted effect of over 50% in size
* marks the source's active call; other numbers are inactive results; ? = inconclusive; · = no result shown; ! = not confirmed by another sample; [ ] = another dose, or the depositor's remark. This is a sample that favours compounds with a hit; in the whole collection about 12% have one here. Unless noted, the call rests on the fitted dose curve; in most records, active means well fitted curve in the direction sought with a large enough effect; inconclusive means small, poorly fitted or top-dose-only effect, or another doubt; inactive means no such curve, though single readings can be large; an effect the other way counts as inactive or inconclusive.

SMILES	PI5P4K alpha inh	PLK1 PBD inh	G9a inh	HP1b chromo inh	BAZ2B block	JMJD2A Tudor inh
COc1ccc(S(=O)(=O)NC(CC(=O)O)c2ccco2)cc1 (configuration not stated)	2	2%	1%	32%	3%	-4%
CCCNC(=O)C1(C)CCCN(CC(=O)c2ccc3c(c2)OCCO3)C1 (configuration not stated)	2	-6%	·	·	·	·
OCCOCCOc1ccccc1OCCOCCO	-3	-3%	-8%	17%	-1%	-9%
O=C(O)c1cc(-c2ccc(N3CCOCC3)cc2)nn1-c1ccc(F)cc1F	-2	-15%	45µM*	17%	4%	-14%
O=C(Nc1ccc(F)c([N+](=O)[O-])c1)C(=O)c1c(O)[nH]c2ccccc12	-26	-13%	28µM*	11%	?	-35%
O=S(=O)(Nc1nc2ccccc2nc1Nc1ccc(N2CCOCC2)cc1)c1cc(Cl)ccc1Cl	-3	12µM*	?	-4%	-5%	?
Cc1ccccc1OCCNc1cc(N2CCN(CCO)CC2)ccc1[N+](=O)[O-]	27	-7%	?	?	32µM*	?
O=c1c(/C=N/Nc2ccccc2)c(Sc2nnnn2-c2ccccc2)nc2ccccn12	·	7%	-13%[12.7 µM]	9%	7%	-15%
CCN1CCN(c2nnc(-c3ccccc3)c3ccccc23)CC1	-2	0%	?	37%	2%	-3%
CC1CCN(C(=O)c2ccc(SCc3ccccc3F)c([N+](=O)[O-])c2)CC1	14	-4%	28µM*	?	-38%	?
CC1=CCC2C(=O)N(C(C)c3ccccc3)C(=O)C2C1 (configuration not stated)	·	-9%	16%[12.7 µM]	13%	-3%	-8%
CCOC(=O)C1CCCN(Cc2ccc(OCc3ccccc3)c(OC)c2)C1 (configuration not stated)	1	-4%	-6%[0.501 µM]	1%	50µM*	?
CCN(CC)C(=O)C1=C(C)N(Cc2ccc(C(C)(C)C)cc2)C(=O)C(CC(=O)NCCN2CCOCC2)C1 (configuration not stated)	-1	-6%	·	·	·	·
OCC[C@@H]1C[C@H](O)[C@@H](O)[C@@]2(CCc3ccccc3CO2)O1	6	-8%	45µM*	28%	-6%	-10%
Cc1ccc(NS(=O)(=O)c2cc3c(cc2C)NC(=O)CO3)cc1C	·	·	·	·	·	-15%
COc1cc([N+](=O)[O-])ccc1N1C(=O)C2C3C=CC(C4CC34)C2C1=O (configuration not stated)	4	-23%	40µM*	20%	-27%	-12%[57.1 µM]
O=C(NCc1ccccc1)n1cc(P(=S)(c2ccccc2)c2ccccc2)c2ccccc21	·	·	·	·	·	-11%
O=C(NCc1ccccn1)C1CCC(=O)N1C1CCCC1 (configuration not stated)	-1	-6%	·	20%	·	79µM*
COC(=O)C(C)Sc1nnc(Cc2cc(=O)[nH]c(=O)[nH]2)n1-c1cccc(OC)c1 (configuration not stated)	10	-6%	?	56%	12%	-5%
CCNCC(=O)N1c2ccccc2CCc2ccc(NC(=O)OC(C)C)cc21	-5	-6%	·	8%	?	?
COC(=O)CCC(NC(=O)OCc1ccccc1)C(=O)NC(CC(C)C)C(=O)OC (configuration not stated)	3	-7%	-12%	13%	4%	-21%
COc1ccccc1CNC(=O)[C@H](C)NC(=O)[C@@H]1Cc2ccccc2CN1	-6	2%	?	69%	-19%	-3%
Cc1ccc(N2C(=O)[C@@H]3[C@H](C2=O)[C@H]2C=C(C(=O)c4ccccc4)C=CN2[C@@H]3C(=O)c2ccc(Cl)cc2)cc1	8	-26%	2.2µM*	37%	-8%	-26%
Cc1ccc(C)c(NC(=O)C2CCN(c3cc(C)nc4c(-c5ccc(Cl)cc5)c(C)nn34)CC2)c1	·	·	-5%[59 µM]	47%	-1%	4%
